Measurements: PubChem BioAssay (NCI)
Values joined by “and” are separate entries in the source; they are usually repeats but may differ in a detail not shown here. Identical values can stand only once. This is part of a sample that, as a whole, favours compounds with a hit. Of some 83,000 tested, about 20% had one in any assay.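 Activity criterion: percent growth below 10, measured after cells in 96-well plates were exposed to a single compound concentration for 48 hours.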 Unmarked numbers belong to inactive results. Active and inactive are the calls of the source.

tested on: MDA-MB-468 breast; experiment: NCI-60 one-dose screen, 48 h (100 = growth as untreated, 0 = no growth, -100 = all killed); settings: 10 µM unless noted

Structure (SMILES)	growth
CN1CCN(CC(=O)N(C)c2ccc(N=C(c3ccccc3)c3c(O)[nH]c4ccc(C#N)cc34)cc2)CC1	93.8%
Cc1cc2oc(=O)cc(CP(=O)(O)O)c2cc1O	89.8%
CC(C)(C)[Si](C)(C)OC1[C@@H](CNC(N)=O)O[C@@H](n2cnc3c(NC(=O)Nc4ccccc4)ncnc32)[C@H]1O[Si](C)(C)C(C)(C)C (stereo not given in full)	85.2%
CC(=O)c1ccccc1O	101% and 103% and 108%
CN(CCCCCl)P(=O)(OCc1ccc([N+](=O)[O-])o1)C(F)(F)C[C@H](NC(=O)CNC(=O)c1ccc(N=[N+]=[N-])cc1)C(=O)NCCc1ccc(O)cc1 (stereo not given in full)	12.5%
CN(C)Cc1ccc(NC(=O)c2cncc(C#Cc3cnc(N)c4ncccc34)c2)cc1F	72.3%
Oc1ccccc1-c1nc2ccccn2c1NCCN1CCOCC1	109%
C=CC[P+](c1ccccc1)(c1ccccc1)c1ccccc1	10.9%
COc1cc(-c2nn(-c3ccc(NC(=O)Nc4ccc(Cl)c(C(F)(F)F)c4)cc3)cc2-c2ccncc2)ccc1Cl	-13.2% (active)
CN1C(=O)NC(c2ccc(Cl)cc2)(c2ccc(Cl)cc2)C1=O	104%
CCOC(=O)C(C(=O)OCC)C(c1ccccc1)N1CCN(c2ccccc2)CC1 (stereo not given)	108% and 103%
COc1cc(/C=C2\C(=O)Nc3cc(C)c(O)cc32)cc(OC)c1OC	29.3%
Cc1ccc(-c2nc(/C=N/Nc3cc(C)nc4ccc(Br)cc34)c(C)o2)cc1	-89% (active)
CCCCC[C@H]1C/C=C2/C(=O)C(Cl)=C[C@@H]2C/C=C\CCCC(=O)O[C@@H](CCCCC)C/C=C2/C(=O)C(Cl)=C[C@@H]2C/C=C\CCCC(=O)O1	-46% (active)
O=c1onc(-c2ccccc2)c2ccccc12	108%
CN1CCN(Cc2ccc(NC(=O)c3cncc(C#Cc4cnc5ccc(NCCCO)nn45)c3)cc2C(F)(F)F)CC1	-59.6% (active)
O=c1[nH]c(CNc2ccc(NCc3c(-c4ccccc4)no[n+]3[O-])cc2)nc2c1cnn2-c1ccccc1	33.2%
CC(=O)[C@@H]1CC[C@]2(C(N)=O)CC[C@]3(C)[C@H](CC[C@@H]4[C@@]5(C)CCC(=O)C(C)(C)[C@@H]5CC[C@]43C)[C@@H]12	98.5%
COc1ccc(Cn2c(Br)c3c(c2Br)-c2nc(NC(=O)c4ccc(OC)cc4)sc2CC3)cc1	83.5%
Clc1cccc(Nc2ncnc3ccc(-c4cnc5[nH]ccc5c4)cc23)c1	-16.9% (active)

Structure (SMILES)	growth
CCOc1nc(-c2ccccc2)cc2c(O)c(C(=O)N/N=C/c3ccc(N(C)C)cc3)[nH]c(=O)c12	158%
CCCC(=O)CC(=O)c1ccccc1	97.5%
O=C1/C(=C/c2ccc(F)cc2)CN(C(=O)C(Cl)Cl)C/C1=C\c1ccc(F)cc1	-47% (active)
Oc1ccc(-c2nc3ccc4[nH]ncc4c3c3c2CCCC3)c2cccnc12	-17.1% (active)
CCOC(=O)C(=Cc1ccc(-c2ccccc2)cc1)C(=O)OCC	53%
CC(=O)Cc1ccc(-c2ccccc2)cc1	93.7%
CN(C)CCCOc1c2ccc(Cl)cc2nc2c1oc1ccc(Cl)cc12	-48% (active)
CCN(CC)c1ccc(NC(C(=O)c2ccccc2)c2ccccc2)cc1 (stereo not given)	1.41% (active)
COc1ccc2c(c1)C=CC1(O2)Oc2ccc(OC)cc2C=C1C (stereo not given)	47.3%
COc1ccc(-c2nc3ccc(C)cc3c3c2c(=O)n(C)c(=O)n3C)cc1OC	100%
Nc1ccc(-n2c(=O)oc3ccc(Cl)cc3c2=O)c(Cl)c1	-6.87% (active)
CCOC(=O)C1=C(C)N2C(=NC3=C(CCCC/C3=C\c3cc(OC)c(OC)c(OC)c3)C2c2cc(OC)c(OC)c(OC)c2)S1 (stereo not given)	25.2%
CCN(CC)CCCNc1ccc(Nc2ccc(OC)cc2)cc1	78.8%
CC(C)N(CCNc1nc(C(Cl)(Cl)Cl)nc2cc(Cl)ccc12)C(C)C	-50% (active)
O=CN1N=C(c2cccc(Nc3ccnc4cc(Cl)ccc34)c2)CC1c1ccccc1 (stereo not given)	13%
COc1cc(C)cc(-c2c(-c3cc(N4CC(O)C4)nc(-c4cccnc4)n3)cnn2C)c1	80.2%
CNC(=O)c1cc(Oc2ccc(NC(=O)Nc3cc(C(C)(C)C)nn3-c3ccc4ncccc4c3)c(F)c2)ccn1	-61.8% (active)
CCOc1cc2c(cc1OCC)C(c1cc(OC)c(O)cc1Cl)NCC2 (stereo not given)	61.4%
CCCNC(=O)c1ccc(S(N)(=O)=O)cc1	82.1%
NNC(=O)C1CC2c3ccccc3C1c1ccccc12 (stereo not given)	112%
